PubChem BioAssay
Calls of active or inactive are those of the source.

Tests used:
[1] = target: Albumin (Bos taurus) (UniProt P02769); experiment: bovine serum albumin binders on microarray, profiling panel, artefact control for SMM control protein annotation, biochemical, small-molecule microarray, Alexa647 label, 635/667 nm fluorescence (AID 1118); conditions: BSA-A647 binding, fluorescence 635 nm, higher = more signal;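 note: score merges 667 nm emission intensity and signal-to-noise per printed compound spot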
Sequence of Albumin (Bos taurus) (P02769 whole entry, looked up): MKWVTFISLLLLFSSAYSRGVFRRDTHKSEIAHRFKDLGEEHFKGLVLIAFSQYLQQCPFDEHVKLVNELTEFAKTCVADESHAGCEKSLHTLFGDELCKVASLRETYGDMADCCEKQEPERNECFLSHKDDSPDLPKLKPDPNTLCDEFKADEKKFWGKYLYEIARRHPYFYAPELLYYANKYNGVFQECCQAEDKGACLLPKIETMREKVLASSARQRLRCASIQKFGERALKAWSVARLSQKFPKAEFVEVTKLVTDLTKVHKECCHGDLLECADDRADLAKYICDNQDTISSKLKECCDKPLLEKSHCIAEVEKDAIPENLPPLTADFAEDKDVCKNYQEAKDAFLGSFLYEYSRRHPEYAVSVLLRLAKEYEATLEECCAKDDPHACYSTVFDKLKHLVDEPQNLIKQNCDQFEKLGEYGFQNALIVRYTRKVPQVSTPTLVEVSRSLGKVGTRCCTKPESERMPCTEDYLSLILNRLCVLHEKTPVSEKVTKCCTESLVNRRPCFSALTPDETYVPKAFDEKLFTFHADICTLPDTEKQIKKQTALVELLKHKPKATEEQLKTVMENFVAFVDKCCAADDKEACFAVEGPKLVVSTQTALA

[2] = small-molecule microarray binders of probe aXIP, primary screen, biochemical, NeuroSMM set, 635/667 nm fluorescence (AID 1119); conditions: higher = more signal, called active from +8 up or from −8 down;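 note: probe is the protein aXip251-270 applied at 1 µg/mL to compound-printed slides; binding of probe to printed compounds measured as 667 nm fluorescence plus signal to noise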
[3] = small-molecule binders of probe aNOTCH3, primary screen, biochemical, small-molecule microarray, 635/667 nm fluorescence (AID 1120); conditions: higher = more signal;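 note: probe is a biotin-tagged antibody raised against NOTCH3 rather than NOTCH3 protein; score merges spot fluorescence near 667 nm with spot signal to noise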
[4] = small-molecule binders of probe aNOTCH2, primary screen, biochemical, small-molecule microarray, 635/667 nm fluorescence (AID 1121); conditions: higher = more signal;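 note: score merges feature fluorescence read at 667 nm with its signal to noise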
[5] = target: Carbonic anhydrase 2 (Homo sapiens) (UniProt P00918); experiment: CAII small-molecule binders, profiling panel, biochemical, small-molecule microarray, Alexa647-labelled CAII (AID 1122); conditions: CAII-A647 binding fluorescence, higher = more signal
[6] = COS7 lysate on small-molecule microarray, probe aHis, 635 nm (AID 1123); conditions: COS7 cell lysate, fluorescence, higher = more signal;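 note: z-score combines 667nm fluorescence intensity with signal-to-noise per printed compound spot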
[7] = compound binding in COS7 lysate, probe aLAP1, primary screen, cell lysate, small-molecule microarray (AID 1124); conditions: probe aLAP1, fluorescence, higher = more signal;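 note: lysate comes from COS7 cells expressing LAP1 and is applied at 0.3 µg/mL; score merges spot fluorescence near 667 nm with signal-to-noise over triplicate slides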
[8] = tested on: Sam68 (KHDRBS1); experiment: Sam68 small-molecule binders, primary screen, biochemical, small-molecule microarray, 635 nm fluorescence (AID 1125); conditions: small-molecule microarray binding, higher = more signal;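 note: score merges 667 nm channel intensity with signal to noise over triplicate slides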
[9] = tested on: Chordin-like protein 2 (CHRDL2); experiment: CHRDL2 small-molecule binders, primary screen, biochemical, small-molecule microarray, 635 nm fluorescence (AID 1126); conditions: small-molecule microarray binding, fluorescence 635 nm; higher = more signal;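 note: printed compound slides probed with Chrdl2 protein at 4 µg/mL for 1 h at 4 C; score merges 667 nm emission intensity with signal to noise over three replicate slides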
[10] = target: Concanavalin-A (Canavalia ensiformis) (UniProt P02866); experiment: ConA small-molecule binders, primary screen, artefact control for SMM control protein annotation, biochemical, small-molecule microarray, Alexa647 label, 635 nm (AID 1127); conditions: ConA-A647 binding fluorescence, higher = more signal;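 note: z combines 667 nm emission intensity with signal-to-noise across three replicate slides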
Sequence of Concanavalin-A (Canavalia ensiformis) (P02866 whole entry, looked up): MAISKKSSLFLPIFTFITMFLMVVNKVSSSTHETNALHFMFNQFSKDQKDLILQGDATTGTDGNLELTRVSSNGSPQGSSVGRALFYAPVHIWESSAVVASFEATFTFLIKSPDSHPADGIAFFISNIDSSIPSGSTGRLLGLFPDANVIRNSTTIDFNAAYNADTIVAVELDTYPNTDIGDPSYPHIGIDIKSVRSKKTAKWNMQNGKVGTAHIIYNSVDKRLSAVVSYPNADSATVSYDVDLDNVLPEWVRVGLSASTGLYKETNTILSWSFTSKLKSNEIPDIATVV

[11] = anti-His antibody binders, primary screen, artefact control for SMM control protein annotation, biochemical, small-molecule microarray, 635 nm fluorescence (AID 1128); conditions: anti-His Alexa647 antibody binding, higher = more signal;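 note: score merges feature fluorescence with signal-to-noise for each printed compound spot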
[12] = tested on: Human papillomavirus type 1a E7 protein (residues 1-88); experiment: HPV1a E7 small-molecule binders, primary screen, biochemical, small-molecule microarray, residues 1-88, 635 nm (AID 1129); conditions: small-molecule microarray binding, fluorescence 635 nm; higher = more signal
[13] = target: Focal adhesion kinase 1 (Homo sapiens) (UniProt Q05397); experiment: small-molecule microarray binders of FAK, primary screen, biochemical, 635/667 nm fluorescence, BSA, DTT (AID 1130); conditions: PTK2 binding, 635 nm fluorescence, higher = more signal;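 note: composite of spot emission at 667 nm and signal to noise over triplicate slides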
Sequence of Focal adhesion kinase 1 (Homo sapiens) (Q05397 whole entry, looked up): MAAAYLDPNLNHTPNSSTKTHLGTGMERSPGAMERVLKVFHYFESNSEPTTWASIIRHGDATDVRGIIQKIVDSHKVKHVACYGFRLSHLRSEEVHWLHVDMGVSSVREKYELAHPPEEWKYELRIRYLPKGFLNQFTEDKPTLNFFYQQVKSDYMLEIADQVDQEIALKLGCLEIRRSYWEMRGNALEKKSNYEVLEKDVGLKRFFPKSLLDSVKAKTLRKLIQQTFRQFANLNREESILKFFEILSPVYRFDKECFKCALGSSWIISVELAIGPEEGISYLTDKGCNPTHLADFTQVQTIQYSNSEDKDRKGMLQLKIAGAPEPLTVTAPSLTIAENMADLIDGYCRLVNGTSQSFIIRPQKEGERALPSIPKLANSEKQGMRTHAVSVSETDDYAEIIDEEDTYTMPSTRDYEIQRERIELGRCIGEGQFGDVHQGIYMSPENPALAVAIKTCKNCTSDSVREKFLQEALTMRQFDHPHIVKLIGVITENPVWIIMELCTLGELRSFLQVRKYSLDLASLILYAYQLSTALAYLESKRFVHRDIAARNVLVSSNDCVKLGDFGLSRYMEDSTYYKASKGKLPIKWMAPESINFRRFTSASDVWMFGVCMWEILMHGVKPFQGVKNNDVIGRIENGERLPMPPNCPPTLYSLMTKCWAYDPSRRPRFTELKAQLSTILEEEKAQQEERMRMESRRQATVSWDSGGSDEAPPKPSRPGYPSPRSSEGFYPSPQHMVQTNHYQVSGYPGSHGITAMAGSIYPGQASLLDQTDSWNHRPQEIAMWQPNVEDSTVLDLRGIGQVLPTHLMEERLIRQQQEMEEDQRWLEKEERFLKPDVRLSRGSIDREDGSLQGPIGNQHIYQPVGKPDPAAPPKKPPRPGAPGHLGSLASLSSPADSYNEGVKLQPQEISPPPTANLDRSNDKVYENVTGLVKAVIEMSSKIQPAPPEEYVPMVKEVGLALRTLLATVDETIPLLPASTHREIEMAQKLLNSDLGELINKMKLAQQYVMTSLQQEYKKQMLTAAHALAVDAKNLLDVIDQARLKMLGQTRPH

[14] = tested on: Fibrinogen (Alexa647-labelled); experiment: fibrinogen binders on compound microarrays, profiling panel, artefact control for SMM control-protein annotation, biochemical, small-molecule microarray, 635/667 nm fluorescence (AID 1131); conditions: fibrinogen-A647 binding fluorescence, higher = more signal;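 note: z-score merges 667 nm fluorescence with per-spot signal-to-noise over triplicate slides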
[15] = target: Follistatin (Homo sapiens) (UniProt P19883); experiment: follistatin binders on small-molecule microarrays, primary screen, biochemical, small-molecule microarray, 635/667 nm fluorescence (AID 1132); conditions: FST binding, 635 nm fluorescence, higher = more signal
Sequence of Follistatin (Homo sapiens) (P19883 whole entry, looked up): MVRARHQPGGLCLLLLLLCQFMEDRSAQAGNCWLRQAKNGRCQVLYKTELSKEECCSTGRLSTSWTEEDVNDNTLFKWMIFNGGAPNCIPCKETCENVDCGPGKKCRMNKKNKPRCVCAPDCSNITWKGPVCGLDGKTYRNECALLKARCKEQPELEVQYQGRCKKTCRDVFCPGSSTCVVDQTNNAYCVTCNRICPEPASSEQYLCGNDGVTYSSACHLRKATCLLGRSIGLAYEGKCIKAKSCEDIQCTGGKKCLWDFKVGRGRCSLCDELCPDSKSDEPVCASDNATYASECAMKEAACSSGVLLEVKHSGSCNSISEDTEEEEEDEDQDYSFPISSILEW

[16] = target: Fibroblast growth factor 2 (Homo sapiens) (UniProt P09038); experiment: FGF2 binders on small-molecule microarrays, primary screen, biochemical, small-molecule microarray, 635/667 nm fluorescence (AID 1133); conditions: small-molecule microarray binding, FGF2, fluorescence 635/667; higher = more signal
Sequence of Fibroblast growth factor 2 (Homo sapiens) (P09038 whole entry, looked up): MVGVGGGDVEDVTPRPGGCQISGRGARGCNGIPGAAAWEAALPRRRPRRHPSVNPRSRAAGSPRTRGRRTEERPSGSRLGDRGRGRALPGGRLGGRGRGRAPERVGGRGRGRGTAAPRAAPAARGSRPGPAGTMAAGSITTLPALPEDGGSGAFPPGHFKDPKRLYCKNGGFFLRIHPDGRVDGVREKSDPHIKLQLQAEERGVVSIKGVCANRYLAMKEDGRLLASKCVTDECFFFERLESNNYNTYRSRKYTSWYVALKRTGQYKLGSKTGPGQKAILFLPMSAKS

[17] = mitochondrial membrane potential change in A549 cells, profiling panel, cell-based, JC-1 fluorescence, basal, 24 h, 100 nL (AID 1138); conditions: higher = more signal;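 note: A549 lung adenocarcinoma cells under basal conditions with no added stimulus; test concentration not given here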
[18] = tested on: Lefty1; experiment: Lefty1 binders on small-molecule microarrays, primary screen, biochemical, small-molecule microarray, 635/667 nm fluorescence (AID 1139); conditions: small-molecule microarray binding, fluorescence 635/667; higher = more signal
[19] = tested on: wheat germ agglutinin (Triticum aestivum), Alexa647-labelled; experiment: wheat germ agglutinin binders on compound microarrays, profiling panel, artefact control for SMM control-protein annotation, biochemical, small-molecule microarray, 635/667 nm fluorescence (AID 1140); conditions: WGA-A647 binding, 635 nm fluorescence, higher = more signal;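 note: score merges 667 nm feature emission with signal to noise over triplicate slides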
[20] = target: Luciferin 4-monooxygenase (Photinus pyralis) (UniProt P08659); experiment: firefly luciferase enzyme inhibitors, primary screen, biochemical, luminescence, purified enzyme, 2006 set (AID 1141); conditions: SteadyGlo luminescence, 30 min, higher = more signal, called active from +8 up or from −8 down;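 note: cell-free assay with purified firefly luciferase at 100 ng per well in PBS; test concentration not given here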
Sequence of Luciferin 4-monooxygenase (Photinus pyralis) (P08659 whole entry, looked up): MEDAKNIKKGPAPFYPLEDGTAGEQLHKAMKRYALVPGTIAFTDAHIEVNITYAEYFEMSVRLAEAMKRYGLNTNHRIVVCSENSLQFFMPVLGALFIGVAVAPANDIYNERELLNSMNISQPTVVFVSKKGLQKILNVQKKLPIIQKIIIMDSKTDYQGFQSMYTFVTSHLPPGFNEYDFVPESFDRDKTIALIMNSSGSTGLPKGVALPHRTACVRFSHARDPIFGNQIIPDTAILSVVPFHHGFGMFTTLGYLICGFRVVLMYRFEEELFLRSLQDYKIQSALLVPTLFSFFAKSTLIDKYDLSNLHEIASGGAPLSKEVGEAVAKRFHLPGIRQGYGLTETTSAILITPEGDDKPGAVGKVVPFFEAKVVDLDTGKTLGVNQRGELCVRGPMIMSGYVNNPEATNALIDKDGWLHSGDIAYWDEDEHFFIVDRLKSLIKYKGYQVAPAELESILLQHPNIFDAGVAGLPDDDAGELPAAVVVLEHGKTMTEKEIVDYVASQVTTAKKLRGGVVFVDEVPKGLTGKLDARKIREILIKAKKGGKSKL

| Compound | composite z-score [1] | composite Z-score [2] | composite z-score [3] | composite z-score [4] | composite z-score [5] | composite z-score [6] | composite z-score [7] | composite z-score [8] | composite z-score [9] | composite z-score [10] | composite z-score [11] | composite z-score [12] | composite z-score [13] | composite z-score [14] | composite z-score [15] | composite z-score [16] | z-score [17] | composite z-score [18] | composite z-score [19] | z-score [20] |
| --- | --- | --- | --- | --- | --- | --- | --- | --- | --- | --- | --- | --- | --- | --- | --- | --- | --- | --- | --- | --- |
| COc1ccc(C(O)C2C=CC3C(=O)N(C)C(=O)C3N2N2CCCCC2)cc1OCc1ccccc1 (stereo not given) | 0.728 | 0.248 (inactive) | 0.13 | -0.0546 | 0.38 | 1.71 | 0.445 | 1.29 | -0.651 | 1.12 | 1.31 | 1.2 | 0.391 | 0.838 | 0.795 | -0.444 | 0.0785 | -0.24 | 0.951 | -0.381 (inactive) |
| COc1ccc([Si](C)(C)[C@@H]2[C@@H](CCO)O[C@]3(C(=O)N(Cc4ccc(NC(=O)[C@H](C)O)cc4)c4ccccc43)[C@H]2C)cc1 | 0.762 | 0.423 (inactive) | -0.0288 | -0.127 | 0.348 | 1.42 | -0.0561 | 1.32 | -0.0817 | 1.08 | 1.79 | 1.06 | 0.293 | 0.94 | 0.403 | 0.137 | -1.61 | 0.215 | 0.852 | -0.546 (inactive) |
| C[C@H]1COC(=O)[C@@H]2CCCN2C(=O)[C@@H](C)COC(=O)[C@@H]2CCCN2C1=O | -0.503 | -0.221 (inactive) | -0.241 | -0.108 | -0.525 | -0.99 | -0.111 | -1.02 | 0.296 | -0.0254 | -0.451 | -0.367 | 0.213 | -0.135 | 0.0429 | 0.1 | 1.05 | 0.308 | -0.468 | -0.515 (inactive) |
| C#CCCCON=C1C[C@@H](O)[C@@H](O)[C@@H]2[C@@H]3C(=O)N(Cc4ccc5c(c4)OCO5)C(=O)[C@@H]3CC[C@H]12 | 0.86 | 0.756 (inactive) | 0.116 | -0.181 | 0.495 | 1.21 | 0.786 | 1.15 | 0.558 | 0.752 | 0.833 | 0.57 | 0.168 | 0.573 | 1.03 | 0.4 | -0.421 | 1.59 | -0.142 | 0.975 (inactive) |
| O=C1C2C=CC(C(O)C#Cc3ccccc3)N(Nc3ccccc3)C2C(=O)N1c1ccccc1 (stereo not given) | 0.812 | 0.634 (inactive) | -0.0077 | -0.0176 | 0.812 | 1.94 | 0.435 | 0.432 | -0.575 | -0.414 | 1.1 | 0.356 | 0.0485 | 0.941 | 0.108 | -0.0859 | -0.136 | -0.67 | 1.23 | -0.934 (inactive) |
| CCC(=O)[C@]12O[C@@]3([C@@H]4C(=O)OCC[C@@H]41)N(CC)C(C)=C(C(=O)OC)[C@@H](c1ccccc1)N3C2=O | -0.499 | -0.302 (inactive) | -0.122 | -0.157 | 0.828 | -0.68 | 0.448 | -0.516 | 0.841 | -0.0306 | 1.41 | -1.67 | 0.335 | -0.62 | 0.754 | 0.111 | -0.404 | 0.373 | -0.0702 | -0.533 (inactive) |
| CC(C)[Si](OCC[C@H]1O[C@]2(C(=O)N(Cc3ccccc3)c3ccccc32)[C@@H](C)[C@@H]1[Si](C)(C)O)(C(C)C)C(C)C | 0.114 | -0.0745 (inactive) | 0.0026 | -0.148 | 0.191 | 0.379 | 0.0893 | 0.0631 | -0.0644 | 0.367 | -0.197 | -0.694 | 0.104 | 0.618 | 0.122 | -0.206 | -0.761 | 0.218 | 0.128 | -0.183 (inactive) |
| COC(=O)C1=C(C)N(Cc2ccccc2)c2c(C(=O)OC)c(C(=O)OC)c(C(=O)OC)c(=O)n2[C@@H]1c1ccccc1 | 0.8 | 0.242 (inactive) | 0.116 | -0.0158 | 0.0478 | 0.247 | 0.763 | 0.383 | -0.0328 | 0.641 | -0.0074 | 0.436 | 0.39 | 0.437 | 0.321 | 0.528 | 0.813 | 0.27 | 0.292 | -1.01 (inactive) |
| CN(C)C(=O)[C@@]1(Cc2ccccc2N=[N+]=[N-])N=C(c2ccc(OCCCO)cc2)O[C@H]1c1ccccc1CN=[N+]=[N-] | 0.972 | 0.478 (inactive) | 0.293 | 0.215 | 0.622 | 3.13 | 1.12 | 1.29 | -0.393 | 1.2 | 2.23 | 1.23 | 1.02 | 0.831 | 1.21 | 0.512 | 2.31 | 0.633 | 1.45 | -1.92 (inactive) |
| Cc1ccc(S[C@]2(C(=O)NC3CC3)CC(=O)N(Cc3cc(C(F)(F)F)cc(C(F)(F)F)c3)[C@@H]2c2ccc(CO)cc2)cc1 | 0.371 | -0.421 (inactive) | -0.0345 | -0.169 | 0.375 | 0.42 | 1.13 | 0.792 | 0.115 | 0.633 | 1.79 | 0.489 | 0.389 | 0.182 | 1.2 | 0.411 | 0.232 | 0.821 | 0.31 | 1.22 (inactive) |
| COCC(=C=CC[C@H](O)c1ccc(OCCO)cc1)C[C@H](O)c1ccccn1 | -0.769 | 1.14 (inactive) | -0.217 | -0.0942 | 0.603 | 0.257 | -0.0662 | 0.359 | -0.6 | 0.0109 | -0.0301 | 0.401 | -0.389 | -0.263 | 0.193 | 0.0116 | 1.92 | 0.233 | -0.32 | -2.45 (inactive) |
